Source: the supplement of paper PMC6555819

Each sequence was assayed on FXR:RXRa (NR concentration 270 nM, RXRa partner concentration 90 nM) (assay: PBM binding z-score (relative to random genomic background probes); higher = stronger binding; sequences stand for … in GC…GCGATTGACAGCGTAGAATGAAGG).
Method in brief: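 Ligand-free nuclear receptor dimers were applied to custom Agilent 4×180K protein-binding microarrays whose double-stranded probes carried direct-repeat seeds, single-nucleotide variants, half-site ablations and random human genomic background sequences in 34-nt variable regions. Incubation lasted 1 h. Binding z-scores were computed against the random background probes from regression-normalized fluorescence.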

Sequence	PBM binding z-score
TCGAATAGGTTAGTCGGGGCATTCAGCCAACATA	0.693
TCGAGTAGGTTACCAATGGGGTATTCAGCTTTCT	0.116
CAAACTAGTTCAAGGTCAAAGTCGGTTTGTGCCA	5.67
CGAACTAGGTCATCCAGGACAGCGAATACATTGA	4.51
ATACCAAAGTGATCGTGAGGTCGTTGATACTAAC	1.23
ACCTCTAGGTAAGACTCAGTTCAGTGAAGAACGC	-0.0705
TCATATAGGTAAAATGTGAAAGTCGGTGTGGTAA	0.975
CCGACTGGGGCAGAAAGGTTACCATCCCATCCGG	0.0864
TGGAGTAGGTTAGGGGCATTCAGAATGGCGTCGA	1.13
CCTACTGGGCCAAAGTCATTGATCAGTCAAAGCA	-0.681
ATTCGGAGGACAAAGGTCAGAGCTACGCCAGTGA	4.05
ATACCAAGGTGATCGTGAGGTCGTTGAGACTAAC	1.86
GCTAGCAGGCCAGTTGGGTCACTCAATGACGGGC	-0.488
CCTACTGGGCCCAAAAGGTCATTGATGCCGATAA	4.23
AGAACGAGGGCACGATGAGTTGATAGCAGAGTAG	0.874
TCATATAAGTAATACAGGTGAAAGTCGGCATCTA	1.33
ATCGAAATGTCGACGAGGTGAGTATACACCGTTT	-0.0573
TCTCGGAGGACACGAAAGGTCAGAGCTCGACATC	3.13
